Screening results as filed in PubChem.
S1P2 ag – activates the human S1P2 receptor; O95136; S1P2-expressing cell line, agonist reporter read-out; activation, % at 4.5 µM; 97,000 compounds, 0.46% hits; in the data active means activation above about 16%;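 further: 0% = vehicle low control and 100% = maximal reference agonist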
GALR2 antag – blocks the human galanin receptor 2; O43603; GALR2-expressing cells, antagonist mode; inhibition, % at 4 µM; 140,000 compounds, 0.39% hits; AID 828; in the data active means inhibition above about 27%;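 further: cells stimulated with galanin 1-16 at roughly its EC80; 0% = agonist challenge control and 100% = basal control without agonist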
Target sequence (O43603 whole entry, looked up): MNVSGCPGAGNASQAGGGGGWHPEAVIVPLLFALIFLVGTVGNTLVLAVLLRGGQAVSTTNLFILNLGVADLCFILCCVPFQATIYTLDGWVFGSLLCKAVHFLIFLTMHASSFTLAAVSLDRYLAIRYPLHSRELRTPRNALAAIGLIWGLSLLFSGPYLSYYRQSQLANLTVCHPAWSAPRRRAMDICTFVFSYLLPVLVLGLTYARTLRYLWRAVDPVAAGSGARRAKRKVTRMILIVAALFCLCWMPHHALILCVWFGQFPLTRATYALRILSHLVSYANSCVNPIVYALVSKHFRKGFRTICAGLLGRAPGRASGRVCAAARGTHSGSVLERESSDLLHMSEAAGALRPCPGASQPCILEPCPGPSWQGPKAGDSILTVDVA
FAK blocker – blocks human focal adhesion kinase activity; 97,000 compounds, 0.84% hits; biochemical FAK kinase activity assay; inhibition, %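 (tested at 7 µM)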; Q05397; AID 727;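 further: 0% = DMSO and 100% = reference compound high control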
GALR2 agonist – activates the human galanin receptor 2. O43603. GALR2-expressing cells, agonist activation read-out. activation, % (test concentration not listed). 140,000 compounds, 0.48% hits. AID 803; in the data active means activation above about 5%, passing the limit was not always enough;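 further: 0% = vehicle buffer wells and 100% = reference agonist at full effect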
S1P2 antag – S1P2 (human) receptor antagonism; O95136; cell-based S1P2 antagonist assay, inhibition at 5 uM; inhibition, % at 5 µM; 97,000 compounds, 0.21% hits; AID 736; in the data active means inhibition above about 45%;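 further: CRE beta-lactamase reporter cells expressing human S1P2 stimulated with S1P; 0% = agonist at EC80 alone and 100% = agonist plus reference antagonist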
sdo1 growth – restores growth of sdo1-depleted yeast; S. cerevisiae sdo1-depleted JHY4D growth rescue, OD600 30 h; active compounds read high; pdr5 snq2 efflux-pump mutant strain; z-score at 10 µM; 140,000 compounds, 0.21% hits; AID 817;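 active means z-score above 3 at both the 24 hr and the 30 hr optical density reads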;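 further: z-score against mean and SD of all compound wells on the same plate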
FAK inh confirm – confirmation of human focal adhesion kinase (FAK) inhibitors; FAK kinase biochemical inhibition assay; shares compounds with FAK blocker; AID 794; 750 compounds, 28% hits; inhibition, % at 7 µM
Starred values were filed as active, the others as inactive; . = no result shown. Compounds with a hit are over-represented: about 1.9% of the library has one in this group of screens. Unless noted, no stated cut-off is given here; in the data, active means inhibition above about 19%; inactive means the rest.

SMILES	S1P2 ag	GALR2 antag	FAK blocker	GALR2 agonist	S1P2 antag	sdo1 growth	FAK inh confirm
Cc1ccc(-n2nnnc2-c2cnc(-c3cccnc3)nc2C(F)(F)F)cc1	-2.2	2.3	1.8	-2.3	21.1	-0.46	.
CCc1c(C)sc(NC(=O)C2CC2c2ccccc2)c1C(N)=O (stereo not given)	-3.8	-4.8	35.4*	-1.4	-31.5	-1.28	17.1
CSc1ccc(/C=C(\C#N)C(=O)Nc2cccc(C)c2)cc1	.	-1.1	.	2.8	.	0.17	.
O=c1cc(-c2ccccc2)c2ccccc2[nH]1	-4.0	-5.4	19.4*	-1.2	8.9	-0.76	-0.9
O=C(CN1C(=O)NC2(CCc3ccccc3C2)C1=O)Nc1ccc(F)cc1 (stereo not given)	.	-5.1	.	-1.1	.	1.19	.
COC(=O)C1=C(C)Nc2c(c(=O)n(C)c(=O)n2C)C1c1cccs1 (stereo not given)	-4.9	-7.0	18.8*	-0.6	3.9	-0.5	4.8
Cc1ccc(C(C)C)c(OCc2ccc(C(=O)N/N=C/c3ccc(O)c(O)c3)cc2)c1	.	13.5	.	1.9	.	0.72	.
Cc1ccc(C)n1Cc1ccc(C(=O)O)cc1	-5.3	6.0	78.3*	-5.2	-0.7	0.59	-4.3
CCOC(=O)CSc1nc(C2CC2)nc2ccccc12	-7.7	-1.2	67.5*	-1.3	-18.1	-0.82	64.6*
Cc1cc(Nc2ccc3c(c2)OCCO3)c2cccc(C)c2n1	.	1.1	.	-0.8	.	0.3	.
Cc1cc(S(=O)(=O)N(Cc2cccs2)Cc2ccccc2F)ccc1-n1cnnn1	.	11.9	.	-1.8	.	-1.26	.
Cc1cc(C(=O)CSc2nnc(-c3ccco3)o2)c(C)n1CC1COc2ccccc2O1 (stereo not given)	.	1.9	.	-2.1	.	0.81	.
N#C/C(=N\Nc1c(Cl)cccc1Cl)C(=O)NN	-1.0	20.5	45.3*	-2.0	8.5	-0.48	33.0*
COc1ccc(C(=O)Nc2ccc(N3CCCC3)cc2)cc1	-5.5	2.1	32.0*	-2.7	-8.2	-0.16	13.0
O=C1C(Nc2cccc(O)c2)=C(N2CCCCC2)C(=O)c2ccccc21	-5.2	-3.3	26.8*	-2.8	2.5	-1.43	4.5
Cc1cc(C(=O)CSCc2nnc3n(CCC(C)C)c(=O)c4ccccc4n23)c(C)n1C	-5.3	6.7	-3.3	-0.2	-21.5	.	.
CCOC(=O)N1CCC(NC(=O)c2cccc3c2C(=O)N(c2ccc(OC)cc2)C3)CC1	1.6	-7.6	43.7*	0.8	-9.6	-1	11.0
Cc1cc(C)cc(OCC(=O)Nc2ccc(N3CCCC3)cc2)c1	-3.4	5.8	38.6*	-2.1	-4.4	-0.29	40.2*
CCN1CCN(c2nc3c(c(=O)[nH]c(=O)n3C)n2CCSc2nc3ccccc3s2)CC1	-1.6	5.3	0.6	-0.3	8.0	0.45	.
Cc1ccc(C)c(C(=O)Cn2ncc(Cl)c(Cl)c2=O)c1	-8.8	20.3	-1.1	-1.8	19.5	-0.43	.
CCOc1cc(CNc2ccc(O)cc2)cc(Br)c1OCc1ccccc1F	-2.4	12.9	21.6*	-2.0	36.8	-1.67	3.2
COc1ccccc1-c1cc(C(F)(F)F)nc(S(C)(=O)=O)n1	3.5	21.9	1.5	10.5	-73.5	-2.55	.
O=C(/C=C/c1ccc(O)cc1)c1ccc(NC2=C(N3CCCCC3)C(=O)c3ccccc3C2=O)cc1	-11.7	10.6	30.5*	-3.3	-19.0	-0.92	2.4
O=c1[nH]c2ccccc2n1CCCSc1cnc2ccccc2n1	-3.5	-5.8	41.8*	0.1	-42.4	-0.79	14.4
CC(C)N(Cc1nc(-c2ccccc2)no1)C(=O)CN(C)S(=O)(=O)c1ccccc1	-2.0	-0.6	-2.0	-0.6	14.0	-0.78	.
SMILES	S1P2 ag	GALR2 antag	FAK blocker	GALR2 agonist	S1P2 antag	sdo1 growth	FAK inh confirm
COc1ccc(C2=NOC(C(=O)Nc3ccc(C(C)=O)cc3)C2)cc1OC (stereo not given)	-4.9	11.4	-8.1	-1.2	15.0	-0.09	.
CN1CCc2c(sc3ncn4nc(-c5ccccc5O)nc4c23)C1	-1.1	-16.1	23.2*	-1.5	-6.2	2.23	27.9*
Cc1ccc(-c2csc3ncnc(SCC(=O)Nc4nnc(C)s4)c23)cc1	-4.9	-1.9	10.1	-2.1	2.9	0.59	.
CCc1ccc(OCC(=O)N/N=C2\CC(=O)c3ccccc32)cc1	-3.4	1.8	31.9*	-1.0	7.3	0.32	2.3
Cn1c(SCC(=O)Nc2ccc3nc(SCC(=O)N4CCCC4)sc3c2)nnc1-c1ccccc1	-8.3	-7.9	25.0*	-2.9	1.9	0.06	8.6
Fc1ccc(-c2ccc(/C=N\n3cnnc3)o2)cc1Cl	.	0.8	.	-1.7	.	0.12	.
Cc1ccc(CSCC(=O)N/N=C/c2ccc(OCC(=O)Nc3ccc(C)cc3)cc2)cc1	-0.8	-13.8	25.9*	-0.3	-0.7	0.23	11.9
O=c1oc2ccccc2c(Nc2ccc3ccccc3c2)c1[N+](=O)[O-]	-2.3	8.4	23.8*	-1.3	-5.3	-2.08	5.5
CCn1cc(C(=O)NC(C)C23CC4CC(CC(C4)C2)C3)cn1 (stereo not given)	.	-3.6	.	1.0	.	0.04	.
COc1ccc(N2Cc3cccc(C(=O)NC(C)CCc4ccco4)c3C2=O)cc1 (stereo not given)	-1.4	5.6	33.3*	0.1	6.5	-1.44	4.7
O=C1C(Nc2ccccc2)=C(N2CCCCC2)C(=O)c2ccccc21	-6.2	2.8	22.8*	-2.4	-4.8	-2.05	4.0
COC(=O)CSc1nc(C(C)C)nc2ccccc12	-1.4	-9.8	40.4*	-0.5	-14.7	0.02	22.6*
O=C(Nc1cc(Oc2ccccc2)cc([N+](=O)[O-])c1)C12CC3CC(C1)CC(n1cnc(Cl)n1)(C3)C2	-6.5	-20.1	1.3	-1.8	11.6	-0.84	.
CC(=O)N(/N=C1\Sc2ccccc2C1=O)c1cccc(C)c1	-12.1	7.8	19.3*	-0.3	-39.7	-1.64	15.8
O=C(COc1ccc(/C=N/NC(=O)c2cc3ccccc3o2)cc1Cl)Nc1ccccc1	6.5	-6.2	39.6*	1.1	-7.6	-2.7	35.8*
CCOc1ccc(N(CC(=O)NCc2ccccc2)S(=O)(=O)c2c(C)noc2C)cc1	-4.3	-0.4	-0.8	-3.1	11.9	0.51	.
COc1ccccc1NC(=O)c1cc(Sc2nncn2C)nc2ccccc12	-7.2	-6.5	1.9	-0.3	16.7	0.73	.
CCc1ccc(C(C(=O)NC2CCCC2)N(C(=O)/C=C/C(=O)Nc2cc(C)on2)c2ccccc2C)cc1 (stereo not given)	.	0.3	.	-0.9	.	0.04	.
CCOc1ccc2nc(NC(=O)CSc3nc4c(c(=O)n(C)c(=O)n4C)n3C(C)C)sc2c1	.	6.7	.	0.8	.	-1.11	.
CCOc1ccc(/C=C\C(C)=N\O)cc1	-4.5	19.5	20.1*	-2.4	-1.0	-0.93	8.0
CS(=O)(=O)N1CCN(c2ccccc2NC(=O)c2ccco2)CC1	-5.7	-0.3	12.7	-0.9	19.5	0.71	.
CCOC(=O)CSc1nc(C(C)C)nc2ccccc12	-5.8	5.9	37.3*	-0.7	12.6	-1.2	23.6*
O=C(COC(=O)c1ccc(CSc2ccc(Cl)cc2)cc1)Nc1ccccc1	.	-18.4	.	-0.4	.	0.74	.
CCC(C)n1c(NC(=O)c2ccccc2)c(C#N)c2nc3ccccc3nc21 (stereo not given)	55.9*	1.6	24.7*	33.8*	-76.8	.	-2.9
CCOC(=O)c1ccc(NC(=O)CN2C(=O)CCC2=O)cc1	0.8	-1.2	-0.1	-2.7	-13.7	1.28	.
O=C1c2ccccc2C(O)(Cc2ccccc2)N1c1ccc2c(c1)OCO2 (stereo not given)	.	20.1	.	-1.3	.	-1.26	.
